# The whole screen tested about 2,500 compounds, of which about 480 (19%) were called active. The list is a sample of the results. Unmarked numbers belong to inactive results.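 The calls were made as follows: active = mean inhibition above about 25% (limit read from the data); inactive = the rest.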
# Test: inhibitors of Wnt3a-driven luciferase in Wnt-LIGHT cells – cell-based, luminescence, single concentration, counter-screen for Gli-SUFU antagonist project, confirmation (AID 651995)
# Details: Wnt3a-driven luciferase reporter, at 6.25 µM, active compounds read high
row,Compound,inhibition
1,COc1cc(C(=O)OC(C)C(=O)NCC2CCCCC2)cc(NC(=O)c2ccco2)c1OC (centres undefined),-76.6%
2,c1ccc(-n2nnnc2N2CCOCC2)cc1,-14.5%
3,COc1ccc(NS(=O)(=O)c2ccc(N3CCN(CCO)CC3)c([N+](=O)[O-])c2)cc1,26.4% (active)
4,COc1ccc2nc(SCC(=O)Nc3c(C)cc(C)cc3C)[nH]c2c1,-15%
5,CCC1CCCCN1CCCNC(=O)Cn1nc(-c2ccccc2)ccc1=O (centres undefined),12.7%
6,Cc1nonc1C1CCCN1C(=O)c1cc(COc2cccc(C(F)(F)F)c2)on1 (centres undefined),-42%
7,O=C(Nc1ccnn1C1CCN(C/C=C/c2ccc(F)cc2)CC1)C1CCCC1,-63.4%
8,COc1ccccc1CCNC(=O)C(=O)NCCC1CCCCN1S(=O)(=O)c1cccs1 (centres undefined),-17.3%
9,CC(=O)OCCC(C)C,-9.39%
10,O=C(Nc1cc2c3c(c1)C1CCCC1CN3CC1CCCC21)c1ccc([N+](=O)[O-])cc1 (centres undefined),-20.4%
11,Cc1cccc(NS(=O)(=O)c2ccc(-c3cnc(C4CC4)o3)cc2)c1,-40.9%
12,COc1ccc(C(=O)NC2CCCc3c2cnn3-c2cccc(C)c2C)c(OC)n1 (centres undefined),24.6%
13,C=CCNC(=S)/N=c1/ccccn1Cc1ccccc1,-4.94%
14,Cc1cc([N+](=O)[O-])c(-c2ccc(/C=N/n3cnnc3)o2)cc1Cl,-8.22%
15,Cc1cc(C(=O)CSc2nc(N)cc(=O)[nH]2)c(C)n1-c1cccc(F)c1,-15.5%
16,CC(C)OCC(O)CN1CCN(C(c2ccccc2)c2ccccc2)CC1 (centres undefined),-21.2%
17,COCCn1c(CN2CCC(Cc3ccccc3)CC2)nc2c1c(=O)n(C)c(=O)n2C,16.5%
18,COc1ccc(NC(=O)[C@H](NC(=O)[C@@H]2Cc3ccccc3CN2)c2ccccc2)cc1,-2.11%
19,O=C1/C(=C\c2cccnc2)CN(Cc2ccccc2)C/C1=C\c1cccnc1,-9.32%
20,CC(C)Oc1ccc(CN2CCC(n3nccc3NC(=O)c3cccnc3)CC2)cc1,-35.7%
21,O=C(Nc1nc2ccc([N+](=O)[O-])cc2s1)c1ccc(S(=O)(=O)N2CCCc3ccccc32)cc1,65.8% (active)
22,Cc1cc(NC(=O)c2cccc(N3C(=O)CCC3=O)c2)no1,66% (active)

row,Compound,inhibition
1,CC1(C)CC2CC(C)(CN2c2ncnc3ccc(Br)cc23)C1 (centres undefined),19%
2,COc1cccc(-n2cc(C(=O)O)c3ccccc3c2=O)c1,20.7%
3,O=C(O)CCCn1cc(NC(=O)COc2cccc(Cl)c2)cn1,6.24%
4,C=CCn1c(SCC(=O)CC(=O)OCC)nc2cc(C(=O)N3CCC(C(N)=O)CC3)ccc2c1=O,-31.2%
5,C=CCOC(=O)C1=C[C@@H](c2ccc3c(c2)OCO3)C[C@@H](OCCCCO)O1,-7.34%
6,CC[n+]1c(C)n(-c2ccccc2)c2ccc(NC(C)=O)cc21,43.4% (active)
7,O=c1c2ccccc2nc2n1C(CSCc1cccc(C(F)(F)F)c1)CS2 (centres undefined),24.2%
8,Cc1onc(-c2ccccc2)c1C(=O)Nc1ccccc1C#N,-19.9%
9,CN(NC(=O)c1ccccc1F)c1nc(C(F)(F)F)nc2ccccc12,-20%
10,CCN(CC)S(=O)(=O)c1ccc(Cl)c(C(=O)NC(C)C(c2cccs2)N2CCCC2)c1 (centres undefined),-35.1%
11,Cc1ccccc1C(=O)NC(=S)Nc1ccc(N2CCN(C(=O)c3ccccc3)CC2)cc1,41.2% (active)
12,Cc1ccc(C)c(S(=O)(=O)N2CCN(c3ncnc4sccc34)CC2)c1,11.2%
13,CC(=O)N1CCCc2cc(S(=O)(=O)N3CCCC(C(=O)N4CCN(c5cccc(Cl)c5)CC4)C3)ccc21 (centres undefined),29.8% (active)
14,O=C(CN1C(=O)c2ccccc2S1(=O)=O)N1CCc2ccccc21,72.4% (active)
15,CC(C)Oc1ccc(/C=N/NC(=O)c2nnn(-c3nonc3N)c2CN(C)C2CCCCC2)cc1,-59.5%
16,COc1cccc2cc(C(N)=O)/c(=N\NC(=O)c3ccccc3)oc12,-3.11%
17,COC(=O)Cc1[nH]n(-c2nc3ccccc3s2)c(=O)c1C(C)=Nc1ccc(OC)cc1,104% (active)
18,Cc1ccc(NC(=O)CN(C)CC(=O)Nc2cccc(F)c2)cc1[N+](=O)[O-],36.3% (active)
19,Cc1ccc(O)c(NC(=O)COc2cc(C)ccc2C)c1,-3.69%
20,C=CCOc1nc2c(c(=O)n(C)c(=O)n2C)n1Cc1ccc(Cl)cc1Cl,-18%
21,Nc1ccc(C(=O)N2CCN(S(=O)(=O)c3ccc(Cl)cc3)CC2)cc1[N+](=O)[O-],-13.1%
22,Cc1cccc2nc(CSc3nc4[nH]ncc4c(=O)n3-c3cccc(Cl)c3)cc(=O)n12,33.2% (active)
